Our source for the binding signal values is publication PMC7819943, “Rice protein-binding microarrays: a tool to detect cis-acting elements near promoter regions in rice”.

The full ranking holds about 35,000 sequences; the median of “fluorescence intensity (a.u.)” is about 10,000, and the highest 2% start at about 52,000. Only a selection was taken, and the highest values are over-represented in it overall.

The target of this assay is T1, OsWOX13 (Oryza sativa, UniProt Q5QMM3 1-267).
T1 sequence: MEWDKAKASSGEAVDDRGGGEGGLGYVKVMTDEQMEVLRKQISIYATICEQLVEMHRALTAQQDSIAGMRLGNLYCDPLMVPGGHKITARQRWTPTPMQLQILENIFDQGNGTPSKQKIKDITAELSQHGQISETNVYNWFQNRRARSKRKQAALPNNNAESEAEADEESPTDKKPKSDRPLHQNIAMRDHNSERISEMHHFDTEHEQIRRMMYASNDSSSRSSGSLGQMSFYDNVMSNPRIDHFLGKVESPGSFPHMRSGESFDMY
Put plainly: protein-binding microarray (RPBM); PBS, 2% BSA, 51.3 ng/ul salmon testes DNA, 50 uM zinc acetate, 200 nM TF, 25 C, 1 h; high values mean tight binding. To be noted: protein: recombinant; tags: N-terminal polyhistidine and DsRed monomer fusion (pET32a); label: CyDye5-dUTP incorporated in the synthesized complementary strand; 3' TTTTT single-stranded linker to array surface; dsDNA, one strand shown. A digest of the protocol:
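A custom Agilent array was converted to double-stranded form by primer extension with Cy5-dUTP and blocked with 2% BSA. Protein at 200 nM in PBS with 2% BSA, salmon testes DNA and 50 µM zinc acetate was applied for 1 h at 25 °C, followed by washing. The proteins were polyhistidine–DsRed N-terminal fusions of transcription factors, expressed in E. coli BL21-CodonPlus and Ni–NTA-purified. The binding signal is per-feature fluorescence intensity (arbitrary units) from an Axon 4000B scanner.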
As for “TCCGATTAATGTGGAAATTTCTAGCCTCCACAGCGAACGTCGGAGTCACCTAGTGCAG”, the binding signal is 8650 fluorescence intensity (a.u.).

Turning to “ATCGGAGACTGACTGAGTGAAGGTTGGTTGGTTCACACTTCGGAGTCACCTAGTGCAG”, the binding signal is 4540 fluorescence intensity (a.u.).

As for “ATTACATACCTGATTGAGTTGGTACTACAAGGCAGGGAGCCGGAGTCACCTAGTGCAG”, the binding signal is 16400 fluorescence intensity (a.u.).

For “CGCGTTGATTAATTAGTCAGTTCGTTAACAACCTCGACTACGGAGTCACCTAGTGCAG”, the binding signal is 53000 fluorescence intensity (a.u.).

Turning to “GTAACGGGATGATTGAAGCTACAACGAGAATGGCAACGTCCGGAGTCACCTAGTGCAG”, the binding signal is 22200 fluorescence intensity (a.u.).

For the sequence “TAAGATAAATTAATTGGTAACCTTGTATGTCCATAAGGGTCGGAGTCACCTAGTGCAG”, the binding signal is 45400 fluorescence intensity (a.u.).

In the case of “ATTTGATTGAATGTAGAGATTCTTGTAATAGGATTCTTTGCGGAGTCACCTAGTGCAG”, the binding signal was 64700 fluorescence intensity (a.u.).

For the sequence “TCGACTTCTGATTGATGTCAGTAATGGTGTACCAGTGCTGCGGAGTCACCTAGTGCAG”, the binding signal is 41200 fluorescence intensity (a.u.).

Turning to “TAATAACTTATACTGATATTGATTACTCCCTCCATCCCTACGGAGTCACCTAGTGCAG”, the binding signal is 11800 fluorescence intensity (a.u.).

“TTTTGCTTGATTGGTGGTCTGATGTATTTGATGAGTGCGACGGAGTCACCTAGTGCAG”: the binding signal was 31300 fluorescence intensity (a.u.).

As to “CACACTATTAATCATTTTGATTTTGGTATACTGCACTTTTCGGAGTCACCTAGTGCAG”, the binding signal is 6110 fluorescence intensity (a.u.).

Take “TGTGACAAACAATGATTACCAAGCTTTTGGGGAAATATAGCGGAGTCACCTAGTGCAG”: the binding signal was 16900 fluorescence intensity (a.u.).

For the sequence “AGGATTAATTAGGCTTAATAAATTCGTCTCGCAGTTTACACGGAGTCACCTAGTGCAG”, the binding signal is 22000 fluorescence intensity (a.u.).

Regarding “CAATAATTGAGTGATTTGGCCCAGTCCAGGAACTAGTAAGCGGAGTCACCTAGTGCAG”, the binding signal is 56100 fluorescence intensity (a.u.).

“TTTTAAACTAATACTTAATTAATCATATATTAATTAGGTACGGAGTCACCTAGTGCAG”: the binding signal is 19200 fluorescence intensity (a.u.).

Turning to “GTCTTCAAATTATATTAGTTATAACTATAGTTCACACAATCGGAGTCACCTAGTGCAG”, the binding signal is 4610 fluorescence intensity (a.u.).

Consider “ATTGATTGACCGAGCGCACTACTCTTTATCTTTTCGATTGCGGAGTCACCTAGTGCAG”, for which the binding signal is 64900 fluorescence intensity (a.u.).

Take “GATAATGATATGACCATGGTGATTTCGTCAATCTCAATACCGGAGTCACCTAGTGCAG”: the binding signal is 12100 fluorescence intensity (a.u.).

In the case of “GCCGGGAGGGAGGGAGGGAGGGAGGGAGGGAGACCCCGCACGGAGTCACCTAGTGCAG”, the binding signal is 9960 fluorescence intensity (a.u.).

Take “TCGTGATTAGAATCTTAATCTCTAGCCTGTCTTTGCTTGCCGGAGTCACCTAGTGCAG”: the binding signal was 56200 fluorescence intensity (a.u.).

As to “TTAATTGTTTTATCCTATTAATTGGTAGAAGCGGTATTTTCGGAGTCACCTAGTGCAG”, the binding signal was 26700 fluorescence intensity (a.u.).

As to “TATAACTAATTATTTAATCGTTAATAAGCTGTTCCGCTAACGGAGTCACCTAGTGCAG”, the binding signal is 25600 fluorescence intensity (a.u.).

On to “ACTGATAACTTCCAACTGATAATTGGAGAAGGAGGGTTTGCGGAGTCACCTAGTGCAG”, for which the binding signal was 12400 fluorescence intensity (a.u.).

Take “ATAAATTAATCCAGGCGTGATCTCCCGGCGCCCGCACGCGCGGAGTCACCTAGTGCAG”: the binding signal is 7300 fluorescence intensity (a.u.).

For “TGGCCGGTGATTTACCGTACTAGTGATGTATGCGTGCAAACGGAGTCACCTAGTGCAG”, the binding signal is 3650 fluorescence intensity (a.u.).

With “TTGTAGATTTATACCTGTCCTAATCAGAGTATACTGTATTCGGAGTCACCTAGTGCAG”, the binding signal is 3990 fluorescence intensity (a.u.).

In the case of “CAGTTAATTGAGTTGATGGCCACTCCTCTGCTGCTCGTCGCGGAGTCACCTAGTGCAG”, the binding signal is 60700 fluorescence intensity (a.u.).

On to “TTGGACACTAATTATAAATATTAAATATAGACTATTAATACGGAGTCACCTAGTGCAG”, for which the binding signal is 4640 fluorescence intensity (a.u.).

In the case of “ATCCAATCATTTCAAAACGTATTCCTCAGCACATTAAACGCGGAGTCACCTAGTGCAG”, the binding signal is 19400 fluorescence intensity (a.u.).

With “TAATAATTTATTATGTGTATGTGTATGGCTAGGATACAGCCGGAGTCACCTAGTGCAG”, the binding signal is 16500 fluorescence intensity (a.u.).

For “CTTTGACAGACAGATATCCATTCATACGTGCACAGGCGACCGGAGTCACCTAGTGCAG”, the binding signal is 55300 fluorescence intensity (a.u.).

For “TCTGATTGATGATGACGATGATGGCGGCTGTGCAGCTGAACGGAGTCACCTAGTGCAG”, the binding signal was 47600 fluorescence intensity (a.u.).

In the case of “TTTAATTTTATGTTTTGATTTTAATCTATATCTCTTCTCTCGGAGTCACCTAGTGCAG”, the binding signal was 22600 fluorescence intensity (a.u.).

For “CCTGGCTGATCGATAATTAATCCGTCCTCGCCGTCGCCATCGGAGTCACCTAGTGCAG”, the binding signal was 15400 fluorescence intensity (a.u.).

For the sequence “TTGATTGAAATTGGAGATGATGTGACTGAAAAGTTGTGTGCGGAGTCACCTAGTGCAG”, the binding signal was 41800 fluorescence intensity (a.u.).

For “TCGTGATGACAGTTTACTCTTTAAATGAGAGTAATTAACTCGGAGTCACCTAGTGCAG”, the binding signal was 17400 fluorescence intensity (a.u.).

Regarding “CTCAACATGAACTTCTTGATTACCTGTGACCCAGCCACGGCGGAGTCACCTAGTGCAG”, the binding signal is 3150 fluorescence intensity (a.u.).

“GATAAGTAAATTAATTGGAAGAAAGAAATCAGTGGGGAGGCGGAGTCACCTAGTGCAG”: the binding signal is 13500 fluorescence intensity (a.u.).

Take “ATAATTATTTAAATTATATGCATACACCTAGGTGCCATGGCGGAGTCACCTAGTGCAG”: the binding signal is 38800 fluorescence intensity (a.u.).

Regarding “GTGCTAATATAATTTAAATAACTAGTTTGACGGACAAATCCGGAGTCACCTAGTGCAG”, the binding signal is 10800 fluorescence intensity (a.u.).

In the case of “ATTTACCGCAACTGTAATTGAGATGGTTTTGAGATTTCATCGGAGTCACCTAGTGCAG”, the binding signal was 6850 fluorescence intensity (a.u.).

With “TTCTCTAATTGGTAATTCATGATTAATCACTCCTACTTTACGGAGTCACCTAGTGCAG”, the binding signal is 48000 fluorescence intensity (a.u.).

Take “ATTTAGACAGGTTCCAACCTCCTTGATAACAGTTAAAACCCGGAGTCACCTAGTGCAG”: the binding signal was 7950 fluorescence intensity (a.u.).

With “AATGCAGGAACAGCATAAGCTTTGCGTATATTTGTATTAACGGAGTCACCTAGTGCAG”, the binding signal was 65500 fluorescence intensity (a.u.).

As for “TTGTATGAATGAGCTATTAGATTGGCTATAGATGAATTGGCGGAGTCACCTAGTGCAG”, the binding signal was 8950 fluorescence intensity (a.u.).

“CATTAATTAAACTAACCCATCCATTGATTGATTATCAGTGCGGAGTCACCTAGTGCAG”: the binding signal is 63500 fluorescence intensity (a.u.).

For “TGGTCCTTTACATTGCAATTAATTTGTTTGGAATTTATTACGGAGTCACCTAGTGCAG”, the binding signal is 8240 fluorescence intensity (a.u.).

Take “ATGGAAATTGATTAGGAGATTATTGATGCGATAAGTAGTACGGAGTCACCTAGTGCAG”: the binding signal is 37000 fluorescence intensity (a.u.).

As to “ATGATTTTGTTTTGTTTTGCGAATAATTTTGGCGCCTCAACGGAGTCACCTAGTGCAG”, the binding signal was 6150 fluorescence intensity (a.u.).

For the sequence “ATTGATAATTAGTTCACCGAAGTAGTAGGGCGCGACACGCCGGAGTCACCTAGTGCAG”, the binding signal was 15900 fluorescence intensity (a.u.).

As for “CGTGAGTGAAATTTTAATTACGTGTACATATAGGGGAGTACGGAGTCACCTAGTGCAG”, the binding signal was 20500 fluorescence intensity (a.u.).

Regarding “ACTGATGAAATATCAAAGTGATTGTCAGACAAAGCGCCATCGGAGTCACCTAGTGCAG”, the binding signal was 25800 fluorescence intensity (a.u.).

Consider “TTCTGTCAATTAGGTGGGTGACATGTGGATCCCACGATATCGGAGTCACCTAGTGCAG”, for which the binding signal was 13200 fluorescence intensity (a.u.).

“GGCTATTTCGTCCCAATTACCAATGGGCTAATTTTGGATCCGGAGTCACCTAGTGCAG”: the binding signal was 5000 fluorescence intensity (a.u.).

Regarding “ATTGAATAATCAAAATTTCAATCTTTGATCGATGAGGTATCGGAGTCACCTAGTGCAG”, the binding signal was 12100 fluorescence intensity (a.u.).
